KCNQ2 inh: blocks the rat KCNQ2 potassium channel; O88943; CHO-K1 KCNQ2, FluxOR thallium flux, 20 min; stronger effect = lower value; B-score at 10 µM; 310,000 compounds, 1.1% hits;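 active = fluorescence ratio B-score at most minus 3 library SDs, with starting brightness B-score within 2 library SDs, cut at about -5.5 in these data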
KCNQ2 enhance: enhances the rat KCNQ2 potassium channel. O88943. CHO-K1 KCNQ2, FluxOR thallium flux fluorescence; stronger effect = higher value. B-score at 10 µM. 310,000 compounds, 0.54% hits. AID 2239;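 active = fluorescence ratio B-score at least 3 SD of library B-scores, with initial fluorescence B-score within 3 of them, cut at about 5.3 in these data; same plate scores as AID 2156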;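 also: B-score of peak minus minimum over baseline fluorescence ratio after K+ and Tl+ stimulus; positive B-score means potentiation of KCNQ2 with more thallium influx and brighter signal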
Kir21 conf inh: confirmation of mouse Kir2.1 potassium channel inhibitors; shares compounds with KCNQ2 enhance; Kir2.1-expressing cells, FluxOR thallium flux fluorescence; stronger effect = lower value; Tl flux remaining, % of negative control (stronger effect = lower value), % at 10 µM; 2,300 compounds, 41% hits;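 active = Primary-screen hit whose thallium flux fell at least 3 control SD below untreated wells in both duplicates, with normal baseline fluorescence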
HEK293 Tl flux: parental HEK293 activity in Kir2.1 inhibitor counter-screen; shares compounds with KCNQ2 enhance; parental HEK293 cells, FluxOR thallium flux fluorescence; 0% = unstimulated blank wells; FluxOR signal as % of negative control (100 = no effect), % at 10 µM; 2,300 compounds, 19% hits; AID 2105;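 active = dye signal at least 3 control SD above or below untreated wells in both duplicates, raw fluorescence within 3, either direction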;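 also: percent is based on the flux ratio of peak minus minimum fluorescence over baseline F0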
CHO-K1 Tl ctr: alters thallium flux in parental CHO-K1 cells, KCNQ2 counter-screen; FluxOR thallium flux fluorescence; zero = vehicle mean+3SD, 100% = vehicle-minus-blank window; 1,200 compounds, 43% hits; activity increase over 3SD of controls, % at 10 µM; shares compounds with KCNQ2 enhance; AID 2282;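 active = signal rise of at least 3 SD above the untreated control mean, in both duplicate wells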;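 also: counter screen of KCNQ2 potentiator hits so any rise reflects channel-independent effects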
KCNQ1 pot spec: human KCNQ1 counter-target activity of KCNQ2 potentiators | shares compounds with KCNQ2 enhance | CHO KCNQ1 stable, FluxOR thallium flux fluorescence; beyond 3SD, as % of vehicle-control signal | activation over 3SD threshold, % at 10 µM | 1,200 compounds, 28% hits;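 active = fluorescence ratio rise of at least 3 SD of vehicle wells above their mean, in both replicate wells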
Target sequence (P51787 whole entry, looked up): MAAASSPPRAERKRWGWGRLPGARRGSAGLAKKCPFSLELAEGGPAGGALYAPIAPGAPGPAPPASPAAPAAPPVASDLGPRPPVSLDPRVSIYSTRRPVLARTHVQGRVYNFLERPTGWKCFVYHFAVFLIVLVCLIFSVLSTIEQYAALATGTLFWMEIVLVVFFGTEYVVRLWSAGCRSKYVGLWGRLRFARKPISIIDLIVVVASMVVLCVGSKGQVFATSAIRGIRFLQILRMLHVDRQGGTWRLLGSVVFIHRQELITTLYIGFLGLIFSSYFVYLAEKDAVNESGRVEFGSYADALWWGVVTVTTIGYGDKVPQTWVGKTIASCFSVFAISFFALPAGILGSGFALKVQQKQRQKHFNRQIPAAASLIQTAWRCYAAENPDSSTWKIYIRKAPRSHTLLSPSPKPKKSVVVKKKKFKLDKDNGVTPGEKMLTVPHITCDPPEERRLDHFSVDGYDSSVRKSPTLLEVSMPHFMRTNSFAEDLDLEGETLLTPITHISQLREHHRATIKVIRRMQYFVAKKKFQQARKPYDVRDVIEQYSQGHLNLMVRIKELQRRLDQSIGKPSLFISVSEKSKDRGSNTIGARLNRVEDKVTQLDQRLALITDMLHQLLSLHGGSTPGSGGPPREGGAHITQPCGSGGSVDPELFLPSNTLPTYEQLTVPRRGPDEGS
KCNQ2 pot conf: confirmation of rat KCNQ2 potassium channel potentiators | CHO-KCNQ2 cells, FluxOR thallium flux fluorescence | 1,200 compounds, 68% hits | potentiation, less the hit threshold, % at 10 µM | shares compounds with KCNQ2 enhance;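 active = fluorescence ratio rising 3 SD or more over the vehicle control mean in both replicates, plus primary screen hit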;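 also: peak minus minimum thallium fluorescence divided by baseline after K/Tl stimulus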
Kir2-1 sel: tests whether KCNQ2 potentiators also affect mouse Kir2.1 | shares compounds with KCNQ2 enhance | activity over 3SD threshold, % at 10 µM | 1,200 compounds, 2% hits | HEK293 Kir2.1, FluxOR thallium flux fluorescence | AID 2345;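 active = fluorescence ratio rise of at least 3 SD above the vehicle-control mean, seen in both replicates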
KCNQ2 W236L MoA: potentiates the retigabine-insensitive rat KCNQ2 W236L mutant channel | shares compounds with KCNQ2 enhance | CHO KCNQ2-W236L, automated patch clamp current | current increase over 3SD of negative controls (%), stronger effect = higher value, % at 25 µM | 940 compounds, 10% hits | AID 2558;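 active = current increase at least 3 SD of the untreated controls above them in both duplicate recordings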
Of the large screens only hits and unclear results are named; the others gave an inactive call (follow-up assays come after a bar, where shown). Hits are enriched below; roughly 1.6% of the tested compounds scored in any of these assays.

O=C(O)CC(Cc1ccccc1)c1ccc2c(c1)OCO2 (configuration not stated)	none (no result: KCNQ2 enhance)
Cc1ccc(-n2nnnc2SCC(=O)N2CCCCC2)cc1	none (no result: KCNQ2 enhance)
Cc1cc(Cl)c(S(=O)(=O)N2CCN(c3ccc(F)cc3)CC2)cc1OCC(=O)NC1CCCCC1	KCNQ2 enhance 16 | Kir21 conf inh inactive | HEK293 Tl flux inactive | CHO-K1 Tl ctr 53 | KCNQ1 pot spec inactive | KCNQ2 pot conf 60 | Kir2-1 sel inactive | KCNQ2 W236L MoA inactive
CCc1cc2c(CN3CCN(Cc4ccccc4)CC3)cc(=O)oc2cc1O	none | Kir21 conf inh 74% | HEK293 Tl flux inactive
COc1ccc(-n2c(=O)c3ccccc3n(Cc3cccc(C)c3)c2=O)cc1OC	none (no result: KCNQ2 enhance)
S=c1[nH]c2cc(-c3ccccc3)ccc2o1	KCNQ2 enhance 18 | Kir21 conf inh inactive | HEK293 Tl flux 500% | CHO-K1 Tl ctr inactive | KCNQ1 pot spec inactive | KCNQ2 pot conf 100 | Kir2-1 sel 3.9 | KCNQ2 W236L MoA inactive
COC(=O)CSc1nc2c(c(-c3ccco3)c1C#N)CCCC2	KCNQ2 enhance 11 | Kir21 conf inh inactive | HEK293 Tl flux inactive | CHO-K1 Tl ctr 7.8 | KCNQ1 pot spec inactive | KCNQ2 pot conf 28 | Kir2-1 sel inactive | KCNQ2 W236L MoA inactive
COc1ccc(Nc2nc(NCC3CCCO3)c3ccccc3n2)c(OC)c1 (configuration not stated)	none (no result: KCNQ2 enhance) | Kir21 conf inh 30.0% | HEK293 Tl flux inactive
O=S1(=O)N(Cc2ccccc2F)CCCN1Cc1c(F)cccc1Cl	none (no result: KCNQ2 enhance)
Cc1ccc(-n2nc3c(=O)n(CC(=O)NC4CCCCCC4)nc(C)c3c2C)cc1	none
O=Cc1ccc(-c2ccccc2OC(F)(F)F)o1	KCNQ2 enhance 6.56 | Kir21 conf inh inactive | HEK293 Tl flux inactive | CHO-K1 Tl ctr inactive | KCNQ1 pot spec inactive | KCNQ2 pot conf inactive | Kir2-1 sel inactive
COc1cc2c(cc1OC)CN(c1ccc3ccccc3n1)CC2	none (no result: KCNQ2 enhance) | Kir21 conf inh 55.5% | HEK293 Tl flux 132.0%
CCN(C(=O)COC(=O)c1ccc(Br)o1)C1CCCCC1	none (no result: KCNQ2 enhance)
CCCCC#Cc1ccccc1CC(=O)Nc1ccccc1	KCNQ2 enhance 7.13 | Kir21 conf inh inactive | HEK293 Tl flux inactive | CHO-K1 Tl ctr 99.4 | KCNQ1 pot spec inactive | KCNQ2 pot conf 9.6 | Kir2-1 sel inactive | KCNQ2 W236L MoA inactive
CCn1c(=S)[nH]c2scc(-c3cccs3)c2c1=O	KCNQ2 enhance 18 | Kir21 conf inh inactive | HEK293 Tl flux 508% | CHO-K1 Tl ctr 3.7 | KCNQ1 pot spec inactive | KCNQ2 pot conf 94 | Kir2-1 sel 1.6 | KCNQ2 W236L MoA inactive
CCN(c1ccc(OC)cc1)S(=O)(=O)c1csc(C(=O)N2CCCC2)c1	none (no result: KCNQ2 enhance)
Nc1nc(C2CCCN2S(=O)(=O)c2ccc(Cl)cc2)cs1 (configuration not stated)	none | Kir21 conf inh 62% | HEK293 Tl flux inactive
CCN(CC)C(=S)NC(=O)Cc1ccccc1	none (no result: KCNQ2 enhance)
COc1nc(OC)nc(Oc2ccc(Cl)cc2[N+](=O)[O-])n1	none (no result: KCNQ2 enhance)
CC1CN(c2ccc([N+](=O)[O-])c(NCCOc3ccccc3)c2)CC(C)N1 (configuration not stated)	none (no result: KCNQ2 enhance)
COc1cc(OC)cc(C(=O)NNC(=O)C(=O)Nc2cc(OC)c(Cl)cc2OC)c1	KCNQ2 enhance 9.3 | Kir21 conf inh inactive | HEK293 Tl flux 182% | CHO-K1 Tl ctr inactive | KCNQ1 pot spec inactive | KCNQ2 pot conf inactive | Kir2-1 sel inactive | KCNQ2 W236L MoA inactive
Cc1cc(C)c(OCCCCNCc2ccccc2)c(Cl)c1	none (no result: KCNQ2 enhance) | Kir21 conf inh 12% | HEK293 Tl flux inactive
O=C(CC(Cc1ccccc1)c1ccco1)NC1CCCCC1 (configuration not stated)	none (no result: KCNQ2 enhance)
CCc1noc(C)c1C(=O)N1CCCC1	none
CC(C)CCC(C(=O)O)C(C)CC(=O)Nc1ccn(-c2ccccc2)n1 (configuration not stated)	none
COc1ccc(N2C(=O)/C(=C\c3ccco3)N=C2SCC(=O)N(C(C)C)C(C)C)cc1Cl	none (no result: KCNQ2 enhance)
CCCN1CNC(=S)N(CC2CCCO2)C1 (configuration not stated)	none
N#Cc1c(-c2ccco2)nc(SCC(=O)Nc2cccc(Cl)c2)[nH]c1=O	KCNQ2 enhance 5.5 | Kir21 conf inh inactive | HEK293 Tl flux inactive | CHO-K1 Tl ctr inactive | KCNQ1 pot spec inactive | KCNQ2 pot conf 7.4 | Kir2-1 sel inactive | KCNQ2 W236L MoA inactive
O=C(NC(=S)Nc1cccc(NC(=S)NC(=O)c2ccco2)n1)c1ccco1	none (no result: KCNQ2 enhance)
CC1CCN(c2ccccc2NC(=S)NC(=O)c2cccs2)CC1	none (no result: KCNQ2 enhance)
O=C(O)c1ccc(Oc2ccc(S(=O)(=O)c3ccc(C(=O)O)c(C(=O)O)c3)cc2)cc1	none
Cc1nn(C(C)C)c(C)c1CN1CCC(C(=O)Nc2cccc(-c3cccc(F)c3)c2)CC1	none (no result: KCNQ2 enhance)
CCC(C)NCCOCCOc1ccc(Cl)c2ccccc12 (configuration not stated)	none
Cc1ccc2[nH]c(CNC(=O)C3CCCCC3)cc2c1	none (no result: KCNQ2 enhance)
O=C(c1ccc(Cl)c([N+](=O)[O-])c1)N1CCN(Cc2ccc3c(c2)OCO3)CC1	none (no result: KCNQ2 enhance)
Cc1ccc(SCc2c(C#N)c3ccccc3n2C)cc1	none (no result: KCNQ2 enhance) | Kir21 conf inh inactive | HEK293 Tl flux inactive
CN(C)CCCC1Sc2ccccc2Sc2ccccc21 (configuration not stated)	none
Cc1ccccc1OC(C)C(=O)NCCC1=CCCCC1 (configuration not stated)	KCNQ2 inh -5.9 | Kir21 conf inh 38% | HEK293 Tl flux inactive
CC1CCCCC1n1c(=S)[nH]c2ccccc2c1=O (configuration not stated)	KCNQ2 enhance 6.6 | Kir21 conf inh inactive | HEK293 Tl flux 208% | CHO-K1 Tl ctr 0.6 | KCNQ1 pot spec 20 | KCNQ2 pot conf 19 | Kir2-1 sel inactive | KCNQ2 W236L MoA inactive
CCC(=O)NC(=S)NNC(=O)c1ccccc1[N+](=O)[O-]	none (no result: KCNQ2 enhance)
O=C(NCc1ccccc1)C(c1c(F)cccc1Cl)N(C(=O)c1csnn1)C1CC1 (configuration not stated)	none (no result: KCNQ2 enhance)
Cc1ccc(NC(=O)CCCc2nc3ccccc3s2)c(O)c1	none
O=C(N/N=C/c1ccncc1)c1cccs1	none (no result: KCNQ2 enhance)
C=CCN(CC=C)C(=S)NC(=O)c1ccc(-c2ccccc2)cc1	KCNQ2 enhance 7.3 | Kir21 conf inh inactive | HEK293 Tl flux 420% | CHO-K1 Tl ctr inactive | KCNQ1 pot spec 22 | KCNQ2 pot conf 89 | Kir2-1 sel inactive | KCNQ2 W236L MoA inactive
Cc1cc(C)nc(SCC(=O)NC2CCCCC2C)n1 (configuration not stated)	none
Cn1c(CC(=O)Nc2ccc(F)cc2)c(Sc2ccccc2)c2ccccc21	none (no result: KCNQ2 enhance)

Source: PubChem BioAssay (Johns Hopkins Ion Channel Center)
